Shown are actives, neighbours in structure and some others; about 6.1% of the full set was active somewhere.
DRD3 antagonist = blocks the human D3 dopamine receptor; actives 2.5% (n = 360,000); AID 652054; D3R cells, DiscoveRx beta-arrestin luminescence, antagonist mode; active compounds read low; max response, negative = inhibition, %; in the data active means max response below about -50%; inconclusive means no clear call, values can overlap the other calls; further: on the % scale 0 is the no-effect control and ±100 the full control effect
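Cells plated overnight at 1500 cells/well, then exposed to library compounds with dopamine controls for 90 minutes at 37 degrees C. DiscoveRx reagent added for 30–60 minutes at room temperature; luminescence read, quantitative HTS format.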
D1 antag = human D1 dopamine receptor antagonism | HEK293 TREx D1 cells, calcium flux, dopamine EC80; active compounds read low | activity change, negative = inhibition, % at 10 µM | actives 3.2% (n = 360,000) | AID 504652; in the data active means activity change below about -30%; further: on the % scale 0 is the no-effect control and ±100 the full control effect
Target sequence (P21728 whole entry, looked up): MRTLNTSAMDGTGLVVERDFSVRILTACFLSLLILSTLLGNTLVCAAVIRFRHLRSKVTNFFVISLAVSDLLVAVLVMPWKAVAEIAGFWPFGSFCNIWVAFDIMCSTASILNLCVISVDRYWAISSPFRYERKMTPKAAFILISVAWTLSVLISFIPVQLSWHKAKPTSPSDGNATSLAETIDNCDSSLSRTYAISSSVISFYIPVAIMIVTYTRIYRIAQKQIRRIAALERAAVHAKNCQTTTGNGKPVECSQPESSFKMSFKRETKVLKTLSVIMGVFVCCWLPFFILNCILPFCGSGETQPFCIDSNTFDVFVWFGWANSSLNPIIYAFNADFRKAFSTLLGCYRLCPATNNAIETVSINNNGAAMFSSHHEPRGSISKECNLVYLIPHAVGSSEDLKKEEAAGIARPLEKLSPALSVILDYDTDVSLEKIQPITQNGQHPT
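Kinetic fluorescence of a calcium dye serves as the read-out. D1-expressing Hek293 Trex cells, induced overnight at 30 C, are exposed to compound for 180 s before an EC80 dopamine addition, then read 180 s further.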
D1 PAM = enhances dopamine response at the human D1 receptor | HEK293 TREx D1 cells, calcium flux, dopamine EC20 potentiation | potentiation, % at 10 µM | actives 0.036% (n = 360,000) | AID 504651; in the data active means potentiation above about 30%; further: 0% is about no effect
DRD3 agonist = activates the human D3 dopamine receptor | P35462 | D3R DiscoveRx beta-arrestin cells, luminescence, 90 min | max activation, % | actives 0.58% (n = 410,000) | AID 652048; in the data active means max activation above about 30%; further: 0% is about no effect
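Agonist mode: compounds and dopamine controls were applied to plated cells for 90 min at 37 degrees C after an overnight attachment at 1500 cells/well. Luminescent read-out followed 30 - 60 minutes at room temperature with DiscoveRx detection reagent.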
D1 agonist = agonists of human D1 dopamine receptor. P21728. HEK293 T-REx D1 cells, calcium flux, agonist mode. AID 504660. actives 1% (n = 360,000). activation, % at 2 µM; in the data active means activation above about 30%; further: 0% is about no effect
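Tetracycline-induced HEK293 TREx D1 cells, force-coupled to calcium signalling, were dye-loaded with a no-wash calcium kit. Compound was pin-added after a 10 s baseline. Fluorescence was read kinetically at 1 cycle/s for 180 s, with calcium rises flagged as agonism.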
Active calls of the source: *; ? = inconclusive; . = no result given.

SMILES	DRD3 antagonist	D1 antag	D1 PAM	DRD3 agonist	D1 agonist
CSc1ccccc1NC(=O)Cn1nc([N+](=O)[O-])cc1C	10	-3	-3	0	3
Cc1ccc(NC(=O)CSCC(=O)Nc2cc(C(F)(F)F)ccc2N2CCOCC2)cc1	8	-34*	-2	5	1
Cc1cccc(C)c1NC(=O)NC1(C(=O)NCC2CCCO2)CCCCC1 (centres undefined)	1	5	-4	-2	4
O=C(O)CN1C(=O)c2ccc(Oc3ccc([N+](=O)[O-])cc3)cc2C1=O	4	-10	0	2	1
CCOc1cc(OCC)cc(C(=O)Nc2cccc(-c3nc4ccccc4[nH]3)c2)c1	.	-38*	-3	0	1
CC(CN1CCNCC1)(NS(=O)(=O)c1ccccc1)c1ccccc1 (centres undefined)	-71*	-35*	-13	-17	0
O=C(Cn1c(=O)n(-c2ccccc2)c(=O)c2sc3ccccc3c21)NC1CCCC1	.	-2	1	-12	7
Cc1cc2nc(-c3ccc(NC(=O)C(C)C)cc3)oc2cc1C	45	-33*	-2	3	1
CCOc1ccc(-n2ccnc(SCC(=O)NCc3cccc(OC)c3)c2=O)cc1	-60*	13	4	-17	2
Cc1cc(C(=O)N2CCCC(C(=O)c3cc(F)ccc3F)C2)c(C)o1 (centres undefined)	-56*	-17	-2	1	-1
CN(C)CCCN(C(=O)c1ccc([N+](=O)[O-])o1)c1nc2cc3c(cc2s1)OCO3	-14	-47*	-2	1	1
CCCCCCCCN1[C@@H](CC(=O)O)c2cc(C(F)(F)F)ccc2S1(=O)=O	5	.	.	13	.
Cc1oc(-c2ccccc2Cl)nc1CS(=O)CC(=O)NC1CC1 (centres undefined)	-2	-60*	-4	-7	0
COc1ccc(S(=O)(=O)NC(C)C(=O)Nc2cccc(C(C)=O)c2)cc1 (centres undefined)	0	-43*	-3	0	1
O=C(c1ccc(F)cc1)N1CCN(c2ccc([N+](=O)[O-])cc2-n2cccc2)CC1	6	2	-2	1	4
Cc1nn(-c2ccccc2)c2nc(=O)n(-c3ccccc3)cc12	-65*	1	-6	-1	2
COc1nccnc1NS(=O)(=O)c1ccc(NC(=S)NC(=O)c2cccc(F)c2)cc1	-62*	3	-3	-3	0
CCOC(=O)c1c(CN2CCN(C)CC2)oc2ccc(OC)cc12	-57*	-8	7	-14	11
COc1ccc(/C=N/Nc2ccc([N+](=O)[O-])cc2)cc1O	-53*	-15	-11	-10	31*
COc1ccc(C(=O)NC2CC2)cc1OC1CCN(Cc2ccccc2O)CC1	-23	-38*	-23	-30	2
Cc1cc(-c2ccccc2)c2c(n1)sc1c(O)cc(=O)[nH]c12	-16	3	9	-4	0
CN1CCN(c2cc(N3CCc4ccccc4C3)c(F)cc2[N+](=O)[O-])CC1	-61*	-54*	-17	-22	8
Cc1ccc(NC(=O)c2cnc(SCC(=O)N3CCCc4ccccc43)n(C)c2=O)cc1C	.	.	2	4	-1
Cc1ccc(C)c(NC(=S)NC(NC(=O)OCc2ccccc2)C(Cl)(Cl)Cl)c1 (centres undefined)	?	-4	-5	-3	6
CC(C)(C)c1ccc(CN2C3=NCCCN3c3ccccc32)cc1	-63*	-2	-9	-1	28
SMILES	DRD3 antagonist	D1 antag	D1 PAM	DRD3 agonist	D1 agonist
O=C(NCCCn1ccnc1)/C(=C\c1ccc(Br)cc1)NC(=O)c1ccccc1	13	0	0	-5	2
COc1ccc(NS(=O)(=O)c2ccc(N3CCCC3)c(N)c2)cc1	4	-6	-6	4	38*
O=C(CCc1nc(-c2cccs2)no1)Nc1ccc([N+](=O)[O-])cc1	.	-28	-1	10	14
COc1ccc(CNC(=O)CN(Cc2ccco2)C(=O)CNS(=O)(=O)c2ccc(F)cc2)cc1	-8	-1	-3	-1	4
Cc1ccc2nc(N(CCCN(C)C)C(=O)c3ccc(S(=O)(=O)N4CCCCCC4)cc3)sc2c1	-24	1	0	-23	38*
CN(C)c1ccc(CNC(=O)CN(C)S(=O)(=O)c2cccc3cccnc23)cc1	18	-66*	.	5	0
O=C(Nc1ccccc1Cl)C1CCN(Cc2cnn(-c3ccccc3)c2-n2cccc2)CC1	-80*	3	-9	3	8
Cc1cc(NC(=O)CCC(=O)N(CC(=O)NC2CCCC2)c2ccc(Cl)c(Cl)c2)no1	-5	13	-8	0	3
O=C(Nc1ccc(Cl)cc1)Nc1nc(-c2ccccc2O)cs1	63	-37*	-8	-2	24
COc1cc(OC)cc(-c2c(-c3cccs3)c3cc(-c4ccc5[nH]ccc5c4)ccc3n2C)c1	17	.	0	39*	-2
O=C(O)c1cccc(N/N=C/c2cccnc2)c1	0	-31*	-4	15	0
CCc1noc(C)c1C(=O)N1CCCC(C(=O)c2cc(F)ccc2OC)C1 (centres undefined)	-11	0	-5	11	1
CCCc1cc(=O)[nH]c(SCC(=O)c2ccc3c(c2)NC(=O)CO3)n1	-17	-7	-4	-13	0
O=C(Nc1cccc(Cl)c1)NC1CC2CCC(C1)N2Cc1cccs1 (centres undefined)	-98*	-22	-12	0	13
O=C(CCN1CCc2ccccc2C1)Nc1ccccc1	-73*	9	-2	-11	2
O=C(CC(C(=O)c1ccccc1)c1ccccc1)c1ccccc1 (centres undefined)	26	.	.	12	.
Cc1ccc(C)c(N2CCN(CCCNC(=O)Cn3cc4c(n3)CCC(C)C4)CC2)c1 (centres undefined)	-60*	-2	-6	-11	48*
CCC1Nc2ncnc(N3CCN(c4ccccc4)CC3)c2N(Cc2ccc(C)cc2)C1=O (centres undefined)	-139*	7	-1	-61	0
Cc1ccc(OCCCCN(C)Cc2ccccc2)c(Br)c1	-55*	-1	-5	-16	2
COc1cc(COCC(O)CN2CCc3ccccc3C2)cc(OC)c1OC (centres undefined)	-85*	-6	-3	-10	1
CCCNC(=O)c1ccc2snnc2c1	0	-7	4	10	1
CC(C)C(=O)NC(=S)Nc1ccc(CN2CCOCC2)cc1	-2	-7	-2	-11	2
CCCC1=NN(C(=O)C(=O)Nc2ccc(Br)cc2)C(O)(C(F)(F)F)C1 (centres undefined)	-56*	-28	0	-9	6
Cc1cc(C)n(CCNC(=O)c2cc(COc3c(F)cccc3F)on2)n1	-25	9	5	4	4
Cc1cccc(N(C(=O)c2nsc(Cl)c2Cl)C(C(=O)NC2CCCC2)c2ccc(O)cc2)c1C (centres undefined)	-21	-40*	-8	-12	6

Source: PubChem (National Center for Advancing Translational Sciences (NCATS))
